Only some compounds are listed: those with a hit (about 11% of all), similar ones and a draw of the others.
FLuc inh: blocks purified firefly luciferase enzyme activity | P08659 | purified P. pyralis luciferase, luminescence, biochemical | Potency, µM (series often up to 115 µM), usual class: inhibitors | 76,000 tested, 2.5% active; note: nearly all actives have a fitted effect of over 65% in size
Target sequence (P08659 whole entry, looked up): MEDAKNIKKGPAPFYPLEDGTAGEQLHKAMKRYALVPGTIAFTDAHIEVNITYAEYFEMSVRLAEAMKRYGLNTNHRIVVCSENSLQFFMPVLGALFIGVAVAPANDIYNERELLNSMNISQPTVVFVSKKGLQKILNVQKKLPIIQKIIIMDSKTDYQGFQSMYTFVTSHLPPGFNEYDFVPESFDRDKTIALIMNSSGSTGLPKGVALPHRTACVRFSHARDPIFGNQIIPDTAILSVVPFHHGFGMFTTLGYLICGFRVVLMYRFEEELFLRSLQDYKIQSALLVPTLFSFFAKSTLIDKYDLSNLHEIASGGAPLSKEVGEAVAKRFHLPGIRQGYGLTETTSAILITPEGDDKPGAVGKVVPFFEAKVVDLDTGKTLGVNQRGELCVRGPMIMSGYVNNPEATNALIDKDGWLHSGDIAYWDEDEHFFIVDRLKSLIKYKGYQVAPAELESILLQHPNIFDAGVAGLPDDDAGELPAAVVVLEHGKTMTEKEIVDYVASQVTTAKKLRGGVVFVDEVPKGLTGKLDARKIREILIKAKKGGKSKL
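Purified P. pyralis luciferase (10nM final) in 50mM Tris acetate pH 7.5, 10mM Mg acetate, 0.01% Tween-20, 0.05% BSA with 10uM D-luciferin and 10uM ATP. Compounds titrated qHTS. Luminescence imaged on CCD.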
NIH3T3 tox: kills NIH 3T3 cells; NIH 3T3 viability, CellTiter-Glo ATP luminescence, 48-72 h; Potency, µM (titrated, usually from 96.7 µM), for the others: top-dose activity change, negative = cytotoxicity, actives largely listed as inhibitors; 94,000 tested, 4.3% active; note: nearly all actives have a fitted effect of over 55% in size
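Cytotoxicity is measured as loss of cellular ATP: NIH 3T3 cells (400/well) are exposed to compound for 48 or 72 hr at 37 °C, then CellTiter-Glo luminescence is imaged after 10 min at room temperature.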
NPR1 antag: blocks ANP-stimulated signaling of human Npr1 receptor; P16066; HEK293 hNpr1 GloSensor cGMP, ANP-stimulated luminescence; 76,000 tested, 1.6% active; Potency, µM (highest dose often 46.3 µM), for the others: at the top dose activity change, negative = inhibition, actives largely listed as inhibitors; calls by dose curve; note: nearly all actives have a fitted effect of over 60% in size
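HEK293 cells stably expressing human Npr1 and cGMP GloSensor pGS-40F, loaded 2 h with 2% GloSensor reagent, given compound 30 min at room temperature. Luminescence read before and 20 min after 0.1 nM hNppA.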
HEK293 tox: cytotoxic compounds in HEK 293 cells | 94,000 tested, 6.6% active | Potency, µM (titrated, usually from 115 µM), without a hit: top-dose activity change, negative = cytotoxicity, usual class: inhibitors | HEK 293 viability, ATP luminescence (CellTiter-Glo), 48-72 h; note: nearly all actives have a fitted effect of over 60% in size
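Cells seeded first (HEK 293, 250 cells/well), then compound added by pintool. Incubation ran 48 or 72 hr at 37 degree Celsius. CellTiter-Glo was added and luminescence imaged after 10 min at room temperature.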
Starred values were filed as active, the others as inactive; i = inactive; ? = inconclusive; · = no result given; ! = repeats disagree; [ ] = another dose, or the depositor's remark. Unless noted, calls come from the whole dose curve; as a rule, active = well fitted curve in the direction sought with a large enough effect; inconclusive = small, poorly fitted or top-dose-only effect, or another doubt; inactive = no such curve, though single readings can be large; an effect the other way counts as inactive or inconclusive. % is set by controls: 0 for no effect and ±100 for the full control effect; potency is the fitted concentration of half-maximal effect.

SMILES	FLuc inh	NIH3T3 tox	NPR1 antag	HEK293 tox
O=C(NC1CC1)C1CCCCN1Cc1ccc(-c2cccs2)cc1 (stereo not drawn)	·	?	·	45µM*
CCc1noc([C@@H]2CC(F)(F)CN2C(=O)c2ccoc2C)n1	35µM*	-9%	-4%	?
CCCNC(=O)Cc1ccc(N(Cc2ccc(F)cc2)C(=O)c2ccco2)cc1	i	?	-1%	89µM*
O=C1NC(=NC2CCCC2)C2(CCN(Cc3cccnc3)C2)N1c1cc(F)cc(F)c1 (stereo not drawn)	·	32µM*	·	i
CC(C)C(=O)NC1CCN(C(=O)c2ccc(-c3cccs3)cc2)CC1	·	?	·	71µM*
Cc1nc(-c2ccc(F)cc2)n(CC(=O)Nc2cccc(Cl)c2)c(=O)c1CCO	i	?	-18%	?
Cc1ccc(-n2c(C3CCN(C(=O)c4n[nH]c5ccccc45)CC3)n[nH]c2=O)cc1	i	?	14%	-3%
CC1=C[C@@H](CNC(=O)COCC(=O)O)[C@H](C(C)C)C[C@H]1Cc1nc2ccc(C)cc2[nH]1	i	2%[174 µM]	-2%[70.6 µM]	-20%[172 µM]
CC1=NS(=O)(=O)N(C)C=C1C(=O)OCc1nc(-c2ccc3c(c2)OCO3)no1	?	-6%	11µM*	-10%
O=C(NC1CCCN(c2cc(-c3ccccc3)[nH]n2)C1)c1ccc(Br)cc1 (stereo not drawn)	i	32µM*	-5%	22µM*
CN(C)C(=O)c1ccc2c(c1)NC(C)(COc1ccc3[nH]ccc3c1)CO2 (stereo not drawn)	i	-16%[138 µM]	-14%[70.6 µM]	?
Cc1ccccc1CN1CCc2nc(C(=O)Nc3ccccc3)oc2CC1	?	?	10µM*	40µM*
COc1ccc(CN2C(=O)COC[C@H]2C(=O)NCc2ccc(F)cc2F)cc1	i	-17%	1%	-8%
Cc1n[nH]nc1C(=O)N1C[C@H](CO)C[C@H](CN(C)C)C1	i	-3%	0%	-4%
O=C(Nc1cnc(-c2ccc(Cl)cc2)nc1)c1ccccc1Cl	0.63µM*	2%	?	?
COc1cccc(CN2CCc3c(cc(C(=O)Nc4ccccc4OC)n3C)C2)c1	16µM*	?	-3%	40µM*
O=C1NC2(CCN(C(=O)c3ccccn3)CC2)Oc2ccccc21	i	1%[138 µM]	0%[70.6 µM]	-5%[172 µM]
O=C(NCc1nc(-c2cccc(F)c2)c(-c2ccccn2)[nH]1)[C@@H]1C[C@@H](O)CN1	i	-17%	2%	?
CC1=C[C@@H](CN2CCN(C)CC2)[C@H](C(C)C)C[C@H]1Cc1nnc(-c2ccc(C)cc2)o1	i	22µM*	-11%[70.6 µM]	28µM*
O=C1COc2ccc(-c3cn[nH]c3)nc2CN1Cc1ccc(C(F)(F)F)cc1	i	10µM*	-16%[70.6 µM]	?
CS(=O)(=O)N1C[C@H]2CCN(Cc3cc(F)ccc3F)C[C@H]21	i	-17%	1%	-11%
CNC(=O)C1CCCN(c2nccc(Nc3ccccc3OC)n2)C1 (stereo not drawn)	·	-25%[138 µM]	·	?
Cn1ccnc1CN1CCCC12CCN(c1ccc(C(F)(F)F)cn1)CC2	i	?	-24%	50µM*
CCO[C@H]1CN(C(=O)CN(c2cccc(C)c2)S(C)(=O)=O)C[C@@H]1O	i	-26%	5%	i
Cc1cccc(OCC2(CNCc3c(C)noc3C)C[C@@H](O)[C@@H](O)C2)n1 (stereo partly drawn)	i	-28%[174 µM]	-1%[70.6 µM]	-24%[172 µM]
SMILES	FLuc inh	NIH3T3 tox	NPR1 antag	HEK293 tox
Cc1ccc(C)c(C(=O)N(C)CC2CCOCC2)c1	i	1%	-2%	-1%
COc1ccc(NC(=O)NCC2Cn3cccc3C(=O)N2C)cc1 (stereo not drawn)	i	-18%	5%	?
CCc1cccc(NC(=O)C2CCN(C(=O)c3nnn4c3COC(c3ccc(OC)cc3)C4)CC2)c1 (stereo not drawn)	i	?	-2%	18µM*
COc1cccc(-c2cc(-c3ccccc3OC)nc3c(C)noc23)c1	i	?	11%[70.6 µM]	?
COC(C)c1ccc(-c2cc(C(=O)O)cc(S(=O)(=O)NC(C)C)c2)cc1 (stereo not drawn)	i	-1%	1%	-9%
CN1CCN(C(=O)CC[C@H]2CNC(=O)[C@@H]3[C@@H](CCN3CC(C)(C)C)N2C)CC1	i	-13%[174 µM]	-3%[70.6 µM]	2%[172 µM]

Bioassay records: PubChem, National Center for Advancing Translational Sciences (NCATS)
